Screening data as filed in PubChem.
A selection: hits, their analogues and other compounds. The true share with any hit is near 10%.
HPGD inh – qHTS Assay for Inhibitors of HPGD (15-Hydroxyprostaglandin Dehydrogenase); purified HPGD, NADH fluorescence kinetic, PGE2 substrate; 15-hydroxyprostaglandin dehydrogenase [NAD(+)] (Homo sapiens), P15428; AID 894, 2007; hit rate 4.3% among 150,000; Potency, µM, for the others: at the top dose activity change, negative = inhibition, hits mostly inhibitors; note: potency is the fitted concentration of half-maximal effect
Target sequence (P15428 whole entry, looked up): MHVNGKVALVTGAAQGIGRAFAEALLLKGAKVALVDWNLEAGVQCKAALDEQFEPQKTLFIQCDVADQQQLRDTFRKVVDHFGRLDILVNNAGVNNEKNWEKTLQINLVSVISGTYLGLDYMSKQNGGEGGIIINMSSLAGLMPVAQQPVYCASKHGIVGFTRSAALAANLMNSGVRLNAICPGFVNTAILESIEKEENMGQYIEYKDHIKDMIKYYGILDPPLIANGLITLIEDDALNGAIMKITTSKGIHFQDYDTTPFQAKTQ
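20 nM HPGD preincubated 15 min at room temperature with compound in 50 mM Tris-HCl pH 8, 0.01% Tween 20. Started with 1 mM NAD+ and 30 uM prostaglandin E2; NADH fluorescence (360/450 nm) read 5 times over 30-s intervals, last minus first.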
Luc counter – Counterscreen for Luciferase (Kinase-Glo TM) Inhibition; Luciferin 4-monooxygenase (Photuris pensylvanica), Q27757; Potency, µM (series often up to 38.3 µM), for the others: top-dose activity change, negative = inhibition, usual class: inhibitors; AID 1379, 2008; Kinase-Glo luciferase, ATP luminescence, 8 min; hit rate 0.28% among 200,000; active = well fitted inhibition curve with a large enough effect; inconclusive = small, poorly fitted or top-dose-only effect; note: potency is the fitted concentration of half-maximal effect; nearly all actives have a fitted effect of over 60% in size
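Substrate mix (final 50 mM imidazole pH 7.2, 50 mM KCl, 7 mM MgCl2, 10 uM ATP, 0.01% Tween 20, 0.05% BSA) plus pin-tool compound, then Kinase-Glo detection mix; 8 min ambient, luminescence read.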
LMNA splice mod – qHTS Assay for Modulators of Lamin A Splicing; Potency, µM (doses to about 46.1 µM), for inactives: at the top dose ratio change, negative = inhibition, most hits filed as inhibitors; HeLa LMNA splicing GFP/RFP minigene ratio, 48 h; AID 1487, 2009; hit rate 0.01% among 200,000; active = well fitted inhibition curve with a large enough effect in the signal ratio, with a control signal flat, not every such curve was filed as active; inconclusive = small, poorly fitted or top-dose-only effect, or effect the other way, or a change in a side signal; the % refers to the signal ratio; note: potency is the fitted concentration of half-maximal effect
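S3 HeLa cells stably expressing lamin A-EGFP splicing minigene plus DsRed2, 600 cells/well, 48 h compound exposure at 37C. Laser-scanning cytometry; analysed as GFP (500-530 nm)/RFP (575-640 nm) total intensity ratio; 0.5% DMSO vehicle.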
PNC inhibitor – High Content Assay for Compounds that inhibit the Assembly of the Perinucleolar Compartment. AID 2417, 2010. hit rate 3.1% among 140,000. PC3M PTB-GFP, PNC prevalence imaging, 16 h; hits give low values. activity change (PNC), negative = inhibition, % at 10 µM;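 active = readout at or below -70, meaning at least 70% loss of cells showing the perinucleolar compartment, a nuclear body marking cancer cells; inconclusive = readout between -30 and a set limit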;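 note: plate controls were DMSO wells for no effect and camptothecin positive control wells for full effect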
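Compounds are pinned in duplicate onto adhered PC3M cells stably expressing GFP-tagged PTB and incubated 16 h at 37 C. Cells are then fixed, nuclei stained with Hoechst, and PNC-positive cells counted.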
ALDH1A1 inh – qHTS Assay for Inhibitors of Aldehyde Dehydrogenase 1 (ALDH1A1) | Aldehyde dehydrogenase 1A1 (Homo sapiens), P00352 | Purified ALDH1A1, NADH fluorescence, propionaldehyde substrate | Potency, µM (highest dose often 75.3 µM), for the others: at the highest dose activity, negative = inhibition, usual class: inhibitors | hit rate 7.3% among 220,000 | AID 1030, 2008;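 note: potency is the fitted concentration of half-maximal effect; plate controls were no enzyme wells and a reference inhibitor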
IMPase cell inh – qHTS Assay for Identifying the Cell-Membrane Permeable IMPase Inhibitors | Inositol monophosphatase 1 (Rattus norvegicus), P97697 | CHO-M1 cells, IP1 accumulation, HTRF TR-FRET ratio | inhibition (IP1 accumulation), % at 46.1 µM | 120,000 tested, under 10 active | AID 901, 2007; active = well fitted curve in the direction sought with a large enough effect in the signal ratio, not every such curve was filed as active; inconclusive = small, poorly fitted or top-dose-only effect, or a change in a side signal; inactive = no such curve, though single readings can be large or run the other way; the % refers to the signal ratio;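 note: cells stimulated with carbachol in lithium chloride buffer; plate controls were DMSO basal wells for no effect and reference inhibitor wells for full effect; higher means more IMPase inhibition seen as more IP1 and lower FRET ratio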
Target sequence (P97697 whole entry, looked up): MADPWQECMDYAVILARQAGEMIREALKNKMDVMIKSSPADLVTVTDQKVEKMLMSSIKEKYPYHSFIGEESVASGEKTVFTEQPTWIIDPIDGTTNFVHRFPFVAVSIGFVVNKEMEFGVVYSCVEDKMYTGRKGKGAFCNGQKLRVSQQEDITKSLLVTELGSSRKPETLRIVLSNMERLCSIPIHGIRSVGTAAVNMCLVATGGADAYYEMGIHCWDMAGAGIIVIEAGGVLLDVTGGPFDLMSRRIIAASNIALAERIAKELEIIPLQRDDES
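Carbachol-driven Gq signalling in CHO-M1 cells (2000/well) generates IP1. Compounds that block IMPase raise IP1 and so reduce the FRET signal from Eu-anti-IP1 and d2-IP1 after a 10 min room-temperature lysis.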
An asterisk follows results filed as active; ? = inconclusive; / = no result shown; [ ] = remark or other dose. Unless noted, calls come from the whole dose curve; as a rule, active = well fitted inhibition curve with a large enough effect (not every such curve was filed as active); inconclusive = small, poorly fitted or top-dose-only effect, or another doubt; inactive = no such curve, though single readings can be large or run the other way. Unless noted, % is set by controls: 0 for no effect and ±100 for the full control effect.

SMILES	HPGD inh	Luc counter	LMNA splice mod	PNC inhibitor	ALDH1A1 inh	IMPase cell inh
O=C(Oc1ccccc1)N1CCC[C@@]2(CCN(c3ccccc3)C2)C1	-10%	0%	/	/	-13%	/
Cn1c(-c2ccccc2)cnc1SCc1nc2ccccc2c(=O)[nH]1	-21%	-15%	-3%	-3	32µM*	-8
CCn1c(SCC(=O)Nc2nnc(C)s2)nc2c(c1=O)SC(C)C2 (centres undefined)	-13%	-1%	-5%	?	4%	2
Cc1cccc(CN2CCN(CC(=O)NCCCN3CCN(c4ccc(F)cc4)CC3)C2=O)c1	-2%	-3%	?	?	7%	-3
COc1ccc(Cl)cc1N=Nc1ncc[nH]1	-13%	1%	/	/	?	7
Cc1ccc(S(=O)(=O)N2c3ccccc3NC(=O)CC2C)cc1 (centres undefined)	1%	6%	-1%	45	6%	?
CC(C)(C)C(=O)Nc1ccc(Sc2ccc([N+](=O)[O-])cc2)cc1	8.9µM*	3%	-17%	-30	5%	/
CCOC(=O)CC1=C(C(=O)OCC)C(c2cccs2)C(C#N)=C(N)O1 (centres undefined)	-5%	-1%	2%	-10	-8%	-3
CC1=NN(c2ccc(Cl)cc2)C(=O)C1C(c1cccc(O)c1)c1c(C)[nH]n(-c2ccc(Cl)cc2)c1=O (centres undefined)	25µM*	-2%	?	16	4µM*	/
COc1ccccc1Nc1nc(-c2sc(NC(=O)c3ccc([N+](=O)[O-])cc3)nc2C)cs1	-17%	-4%	6%	30	16µM*	3
Cc1ccc2cc(CN(CCN3CCOCC3)Cc3nnnn3Cc3ccco3)c(=O)[nH]c2c1C	-5%	0%	-2%	-4	5µM*	7
CC[C@H]1C2=C3C(CC[C@H]4C(OCc5ccc(F)cc5C(F)(F)F)OC[C@](C)([C@@H]34)N(C(=O)OC(C)(C)C)C2)C2COC(=O)OCC21 (some centres undefined)	-12%	-4%	/	/	-8%	/
Cc1ccc([N+](=O)[O-])cc1-c1[nH]c(-c2ccc(O)c(O)c2)nc1-c1ccccc1	1%	-2%	?	5	22µM*	-1
NC(=O)c1c(NC(NC(=O)c2ccco2)C(=O)c2ccc(Cl)cc2)sc2c1CCCC2 (centres undefined)	-20%	-1%	-5%	-10	18µM*	5
NC(=O)COC(=O)c1cc([N+](=O)[O-])ccc1NCCO	/	/	/	/	20µM*	/
COC(=O)c1[nH]nc2c1C(=O)N(Cc1ccccc1)C2=O	10µM*	1%	?	26	?	12
CCOC(=O)C1CCCN(C/C(O)=C(\C#N)c2nc(-c3ccccc3)cs2)C1 (centres undefined)	-24%	-5%	-16%	-18	32µM*	3
O=C(CN1CCN(c2ccccn2)CC1)Nc1ccc(F)cc1	-3%	1%	15%	39	?	1
COc1ccc(S(=O)(=O)N(CCc2ccccc2)CC(=O)NCCCO)cc1	-5%	-4%	2%	9	8.9µM*	-2
NS(=O)(=O)O	-14%	/	/	/	15%	/
O=C(CNC(=O)c1ccc([N+](=O)[O-])cc1)c1ccccc1	-1%	-3%	5%	7	1%	4
O=C(NN=C1C2CC3CC1CC(Cl)(C3)C2)c1ccccn1	/	-2%	/	/	?	/
COc1ccc(-c2cc(C(=O)O)no2)cc1	14µM*	0%[39.9 µM]	13%[46 µM]	/	0.45µM*	/
c1cncc(-c2nc(NCCN3CCOCC3)c3ccccc3n2)c1	-8%	-1%	?	/	-6%	/
O=C(Nc1ccccc1C(=O)N/N=C/c1ccco1)c1ccc(Cl)cc1	-14%	13µM*	-17%	15	6%	-9
SMILES	HPGD inh	Luc counter	LMNA splice mod	PNC inhibitor	ALDH1A1 inh	IMPase cell inh
C=CCN=c1scc(-c2ccccc2)n1/N=C/c1ccccn1	-6%	-1%	?	-106*	-10%	16
COC(=O)c1sc(N2C(=O)C(=O)/C(=C(/O)c3ccccc3)C2c2ccco2)nc1C (centres undefined)	25µM*	0%	-6%	-84*	-2%	/
COc1ccc(NC(=O)c2cccnc2NCCc2ccccc2)cc1	-14%	1%	-7%	44	-15%	/
O=C(CSc1nc(-c2ccccc2)cc(C(F)(F)F)n1)N1CCOCC1	-10%	-4%	-1%	?	-8%	18
CCOc1ccc(NC(=O)Cn2c(=O)n(CCC(=O)NCCc3ccccc3)c(=O)c3ccccc32)cc1	/	/	/	/	/	0
CC1CCCC(NC(=S)NC(=O)c2cncc(Br)c2)C1C (centres undefined)	-12%	-5%	?	0	?	/
CCOc1ccc(NC(=O)CSc2nnc3c(C)cc4ccccc4n23)cc1	/	/	/	/	/	-3
Cc1ccc(C(=O)Oc2csc(=S)n2C(=O)c2ccc(C)cc2)cc1	5µM*	1%	-4%	?	3.5µM*	5
Cc1sc2nc(CN3CCOCC3)nc(Oc3ccc(NC(=O)c4ccco4)cc3)c2c1C	/	/	2%	37	18µM*	8
Cc1ccc(N2C(=O)C3C4C=CC(CNC(=S)N5CCN(c6cccc(C)c6)C(C)C5)(O4)C3C2=O)cc1 (centres undefined)	/	2%	?	/	1.6µM*	/
COC(=O)C/C=C\[C@@H](C)[C@@H](/C=N\O[C@@H]1O[C@H](COC(C)=O)[C@@H](OC(C)=O)[C@H](OC(C)=O)[C@H]1OC(C)=O)NS(=O)(=O)c1ccc(C)cc1	/	/	/	/	1%[13.5 µM]	/
COc1ccc(NC(=O)/C(Cl)=C(/Cl)S(=O)Cc2ccc(Cl)cc2)cn1 (centres undefined)	/	-2%	?	/	0.35µM*	/
COc1ccc(-c2nc3sc(CCNC(=O)C(=O)Nc4cccc(NC(C)=O)c4)c(C)n3n2)cc1	/	/	28%[46 µM]	/	/	/
CCNC(=O)NS(=O)(=O)c1cnccc1Nc1cccc(Cl)c1	1%	-1%	-1%	-90*	1%	/
Oc1ccc(Nc2nc(-c3ccc(O)cc3)cs2)cc1	?	-1%	?	-20	22µM*	6
c1ccc(Cc2nn3c(Cn4nnc5ccccc54)nnc3s2)cc1	20µM*	3%	-3%	-15	25µM*	-3
Cc1ccc(S(=O)(=O)Oc2ccccc2/C=N/O)cc1	/	2%	?	/	-14%	/
O=C(CCCN1C(=O)CSc2ncccc21)N1CCN(Cc2ccccc2)CC1	-3%	0%	-19%	-17	22µM*	17
C=CCSC1=N/C(=C\C=C\c2ccco2)C(=O)S1	-23%	-1%	2%	24	20µM*	6
COC(=O)c1ccccc1NC(=O)CSc1nc(C)cc(C)n1	/	0%	/	/	-6%	/
Cc1cc2ccccc2n1CCNC(=O)C(C)Oc1ccccc1 (centres undefined)	-15%	0%	-7%	-108*	?	-20
CCc1ccc(CNC(=O)Cn2nc(-c3ccc(Cl)cc3)ccc2=O)cc1	/	/	-25%[46 µM]	/	/	/
CC1CC(C)CN(C(=O)CCCn2c(=S)[nH]c3ccccc3c2=O)C1 (centres undefined)	25µM*	0%	-1%	-10	?	-5
